Read-out in test [1]: Human Leukocyte Antigen - DR isotype (HLADR), HLA-DRA (gene 3122)
In words: BSK_CASM3C_HLADR: BioMAP Diversity Plus: CASM3C Assay for Human Leukocyte Antigen - DR isotype (HLADR) Biomarker Activity (AID 2283043).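 Further: cell-surface HLA-DR protein level quantified by ELISA.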 Particulars: primary human coronary artery smooth muscle cells; actives raise or lower the signal.

Read-out in test [2]: Macrophage colony-stimulating factor (MCSF), CSF1 (gene 1435)
The experiment in a line: BSK_CASM3C_MCSF: BioMAP Diversity Plus: CASM3C Assay for Macrophage colony-stimulating factor (MCSF) Biomarker Activity (AID 2283044).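 Further: M-CSF protein amount quantified by ELISA after 24 h exposure.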 Conditions: primary human coronary artery smooth muscle cells; actives raise or lower the signal.

Read-out in test [3]: Low-density lipoprotein receptor (LDLR), LDLR (gene 3949)
In words: BSK_CASM3C_LDLR: BioMAP Diversity Plus: CASM3C Assay for Low-density lipoprotein receptor (LDLR) Biomarker Activity (AID 2283045).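 Further: LDLR protein level on the cell surface quantified by ELISA.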 Conditions: primary human coronary artery smooth muscle cells; actives raise or lower the signal.

Read-out in test [4]: Monocyte Chemoattractant Protein-1 (MCP1), CCL2 (gene 6347)
In words: BSK_CASM3C_MCP1: BioMAP Diversity Plus: CASM3C Assay for Monocyte Chemoattractant Protein-1 (MCP1) Biomarker Activity (AID 2283046).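 Further: MCP-1 level quantified by ELISA 24 h after dosing.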 Conditions: primary human coronary artery smooth muscle cells; actives raise or lower the signal.

A short description of test [5]: BSK_CASM3C_Proliferation: Cell Proliferation Assessment in the BioMAP Diversity Plus: CASM3C Assay (AID 2283047).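 Further: sulforhodamine B total protein stain as relative cell number at 560 nm; sub-confluent cells exposed 48 h before staining; fitted both ways against DMSO so gain or loss of cell number.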 Particulars: primary human coronary artery smooth muscle cells.
Read-out in test [6]: Monokine induced gamma interferon (MIG), CXCL9 (gene 4283)
In words: BSK_CASM3C_MIG: BioMAP Diversity Plus: CASM3C Assay for Monokine induced gamma interferon (MIG) Biomarker Activity (AID 2283048).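 Further: MIG protein level measured by ELISA.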 Particulars: primary human coronary artery smooth muscle cells; actives raise or lower the signal.

Read-out in test [7]: serum amyloid A (SAA), SAA1 (gene 6288)
The experiment in a line: BSK_CASM3C_SAA: BioMAP Diversity Plus: CASM3C Assay for serum amyloid A (SAA) Biomarker Activity (AID 2283049).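 Further: SAA protein level quantified by ELISA.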 Particulars: primary human coronary artery smooth muscle cells; actives raise or lower the signal.

A short description of test [8]: BSK_CASM3C_SRB: Viability Assessment in the BioMAP Diversity Plus: CASM3C Assay (AID 2283050).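 Further: cells exposed to compound for 24 h.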 Particulars: primary human coronary artery smooth muscle cells.
Read-out in test [9]: Thrombomodulin, THBD (gene 7056)
In words: BSK_CASM3C_Thrombomodulin: BioMAP Diversity Plus: CASM3C Assay for Thrombomodulin Biomarker Activity (AID 2283051).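 Further: thrombomodulin protein level measured by ELISA 24 h after dosing.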 Particulars: primary human coronary artery smooth muscle cells; actives raise or lower the signal.

Read-out in test [10]: Tissue Factor, F3 (gene 2152)
The experiment in a line: BSK_CASM3C_TissueFactor: BioMAP Diversity Plus: CASM3C Assay for Tissue Factor Biomarker Activity (AID 2283052).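 Further: cell surface tissue factor protein level read by ELISA.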 Particulars: primary human coronary artery smooth muscle cells; actives raise or lower the signal.

Read-out in test [11]: Interferon-gamma inducible Protein 10 (IP10), CXCL10 (gene 3627)
In words: BSK_hDFCGF_IP10: BioMAP Diversity Plus: hDFCGF Assay for Interferon-gamma inducible Protein 10 (IP10) Biomarker Activity (AID 2283053). Conditions: primary human foreskin fibroblasts; actives raise or lower the signal. The procedure, abridged:
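IP-10 levels, quantified by ELISA, are taken from human foreskin fibroblast cultures 24 h after chemical treatment, with DMSO serving as negative control and baseline for bidirectional analysis.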

Read-out in test [12]: Urokinase-type plasminogen activator receptor (uPAR), PLAUR (gene 5329)
In words: BSK_CASM3C_uPAR: BioMAP Diversity Plus: CASM3C Assay for Urokinase-type plasminogen activator receptor (uPAR) Biomarker Activity (AID 2283054).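 Further: cell-surface uPAR protein level quantified by ELISA.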 Conditions: primary human coronary artery smooth muscle cells; actives raise or lower the signal.

Read-out in test [13]: Vascular cell adhesion molecule 1 (VCAM1), VCAM1 (gene 7412)
In words: BSK_CASM3C_VCAM1: BioMAP Diversity Plus: CASM3C Assay for Vascular cell adhesion molecule 1 (VCAM1) Biomarker Activity (AID 2283055).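 Further: VCAM-1 protein level quantified by ELISA on the cells.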 Particulars: primary human coronary artery smooth muscle cells; actives raise or lower the signal.

Read-out in test [14]: Collagen III, COL3A1 (gene 1281)
In words: BSK_hDFCGF_CollagenIII: BioMAP Diversity Plus: hDFCGF Assay for Collagen III Biomarker Activity (AID 2283056). Particulars: primary human foreskin fibroblasts; actives raise or lower the signal. The method, boiled down:
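Human foreskin fibroblast primary cultures sampled 24 h after dosing; Collagen III quantified by ELISA. Signal fitted bidirectionally against DMSO baseline.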

Read-out in test [15]: Epidermal growth factor receptor (EGFR), EGFR (gene 1956)
The experiment in a line: BSK_hDFCGF_EGFR: BioMAP Diversity Plus: hDFCGF Assay for Epidermal growth factor receptor (EGFR) Biomarker Activity (AID 2283057). Particulars: primary human foreskin fibroblasts; actives raise or lower the signal. The method, boiled down: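 Measured by ELISA: EGFR levels on primary human foreskin fibroblasts 24 h after chemical treatment, analysed relative to DMSO with bidirectional fitting.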

Read-out in test [16]: Interleukin-8 (IL8), CXCL8 (gene 3576)
In words: BSK_hDFCGF_IL8: BioMAP Diversity Plus: hDFCGF Assay for Interleukin-8 (IL8) Biomarker Activity (AID 2283058). Particulars: primary human foreskin fibroblasts; actives raise or lower the signal. The method, boiled down:
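Primary human foreskin fibroblasts (hDFCGF system) dosed with chemical; IL-8 measured by ELISA 24 hours later. Bidirectional curve fitting relative to DMSO baseline; cytotoxicity tracked in parallel cultures by SRB total protein staining.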

A short description of test [17]: BSK_hDFCGF_Proliferation: Cell Proliferation Assessment in the BioMAP Diversity Plus: hDFCGF Assay (AID 2283059).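 Further: curves fitted for both rise and fall of signal versus DMSO baseline.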 Particulars: primary human foreskin fibroblasts. The method, boiled down: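 Primary human foreskin fibroblasts, sub-confluent; […]; 10% TCA fix, 0.1% SRB stain, A560 total protein. Gain/loss fitted bidirectionally vs DMSO control.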
Read-out in test [18]: Macrophage colony-stimulating factor (MCSF), CSF1 (gene 1435)
The experiment in a line: BSK_hDFCGF_MCSF: BioMAP Diversity Plus: hDFCGF Assay for Macrophage colony-stimulating factor (MCSF) Biomarker Activity (AID 2283060). Particulars: primary human foreskin fibroblasts; actives raise or lower the signal. The method, boiled down: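 Human foreskin fibroblast primary cultures; M-CSF measured by ELISA 24 hours after chemical dosing. Bidirectional fitting relative to DMSO, with overt cytotoxicity tracked by parallel SRB total-protein staining (0.1% SRB, 10% TCA fixation, 560 nm).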

The nature of test [19]: BSK_hDFCGF_SRB: Viability Assessment in the BioMAP Diversity Plus: hDFCGF Assay (AID 2283061).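 Further: cells exposed to compound for 24 h before the read.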 Particulars: primary human foreskin fibroblasts. The method, boiled down:
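Human foreskin fibroblasts in 96-well plates were treated 24 h. Total protein was measured by 0.1% SRB staining after 10% TCA fixation, read at 560 nm. Data were fitted bidirectionally against DMSO.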

Read-out in test [20]: TIMP metallopeptidase inhibitor 1 (TIMP1), TIMP1 (gene 7076)
The experiment in a line: BSK_hDFCGF_TIMP1: BioMAP Diversity Plus: hDFCGF Assay for TIMP metallopeptidase inhibitor 1 (TIMP1) Biomarker Activity (AID 2283062). Conditions: primary human foreskin fibroblasts; actives raise or lower the signal. The procedure, abridged:
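Human foreskin fibroblast primary cultures dosed for 24 h; secreted/surface TIMP-1 quantified by ELISA. Bidirectional curve fitting against DMSO baseline; cytotoxicity tracked in parallel cultures by SRB total-protein staining.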

SMILES strings stand for the structures. Where “and” joins values, the source holds several entries; their conditions need not be identical. Identical values can stand only once. The source holds several records for some structures; these can differ, active in one and inactive in another. Calls of active or inactive are those of the source. How the source made its calls: active means hit-call score of the fitted dose curve at least 0.9, where 1 is the maximum; inactive means score below 0.9.

The term AC50 denotes the concentration giving half of the maximal activity seen. For `OC(O)(C(F)C(O)(O)C(F)(F)F)C(F)(F)F`, the outcome in [1], in [2], in test [3], in test [4], in [5] and in test [7] was inactive. For the same compound, the outcome in test [8], in test [9], in test [11], in test [12], in [13] and in test [14] was inactive. The outcome in test [15], in test [16], in [18] and in [19] was inactive. For the same compound, the AC50 in test [6] is 33.3 µM (active) and 28.2 µM (active); in test [7], 49.1 µM (active); in test [10] it was 19 µM (active) and 13.4 µM (active); in [11] it was 19.6 µM (active); in [17], 9.21 µM (active) and 7.73 µM (active).

In the case of `C=CN1CCCC1=O`, the outcome in [1], in test [2], in test [3], in test [4], in test [5] and in test [6] was inactive. Besides, the result in test [7], in [8], in test [9], in [10], in test [11] and in [12] was inactive. Also, the outcome in test [13], in test [16], in [17] and in test [19] was inactive.

For the compound `FC(F)(F)COC(OCC(F)(F)F)OCC(F)(F)F`, the outcome in test [1], in test [2], in [3], in test [4], in [5] and in [6] was inactive. For the same compound, the outcome in test [7], in [8], in [9], in test [10], in test [12] and in test [13] was inactive. Further, the result in test [14], in [15], in test [16], in test [17], in test [19] and in test [20] was inactive.

`CCc1ccc(O)c(C(C)(C)C)c1`: the outcome in test [1], in test [2], in test [3], in [4], in test [6] and in [7] was inactive. Besides, the result in test [8], in test [9], in [10], in test [12] and in test [13] was inactive. Further, the AC50 in [5] was 20 µM (active); in [11], 35.2 µM (active); in test [16] it was 36.3 µM (active); in test [17], 34.5 µM (active); in [18], 27.4 µM (active); in test [19], 36.2 µM (active).

As for `O=C(NO)C1(NS(=O)(=O)c2ccc(Oc3ccc(F)cc3)cc2)CCOCC1`, the outcome in test [1], in test [2], in [3], in test [4], in test [5] and in test [6] was inactive. Further, the outcome in test [7], in test [8], in test [9], in [10], in test [12] and in test [13] was inactive. Further, the result in test [14], in test [15], in test [16], in test [17], in test [18] and in test [19] was inactive.

Turning to `C=CCc1cc(S(=O)(=O)c2ccc(O)c(CC=C)c2)ccc1O`, the AC50 is 13.6 µM (active) in test [1]; 28.2 µM (active) in test [2]; 32.2 µM (active) in test [3]; 16.2 µM (active) in test [4]; 14.3 µM (active) in test [5]; 31.4 µM (active) in test [6]. Also, the AC50 is 28.3 µM (active) in test [7]; 31.2 µM (active) in test [8]; 36.7 µM (active) in [10]; 29 µM (active) in [11]; 21.7 µM (active) in test [12]; 35.7 µM (active) in [13]. Besides, the AC50 is 34.4 µM (active) in [16], 9.21 µM (active) in test [17] and 14.8 µM (active) in [19]. In [9], the result was inactive.

Turning to `O=C(O)c1cccc(C[C@@H]2COc3ccc(OCc4nc5cc(F)ccc5s4)cc3[C@@H]2O)c1`, the result in [1], in test [2], in test [3], in test [4], in [6] and in test [7] was inactive. In addition, the result in [8], in [9], in [10], in test [11], in test [12] and in test [13] was inactive. Besides, the outcome in test [15], in test [16], in test [17], in [19] and in test [20] was inactive. Further, the AC50 in test [5] was 12.9 µM (active); in test [18], 13.8 µM (active).

For the origin of these results see PubChem BioAssay (EPA / NIEHS).
